# Laboratory results as given in PubChem BioAssay AID2429 (National Center for Advancing Translational Sciences (NCATS), 2010).
# The list shows a part of the results. Calls of active or inactive are those of the source. Calls follow the shape of the full dose curve.
# Biological target: 15-hydroxyprostaglandin dehydrogenase [NAD(+)] (Homo sapiens) (UniProt P15428)
# Test: Confirmation qHTS Assay for Inhibitors of HPGD (15-Hydroxyprostaglandin Dehydrogenase)
# Conditions: recombinant HPGD, NADH fluorescence, PGE2 substrate
# Excerpt: Assay Overview: Human 15-Hydroxyprostaglandin dehydrogenase (HPGD) catalyzes the inactivation of prostaglandin E2, and plays a major role in cancer biology by antagonizing the oncogenic potential of cyclooxygenase type 2 (COX2). Assays are available, based on absorbance/fluorescence increase of NADH with the substrate 15-OH prostaglandin E2. Inhibition of HPGD activity was screened by utilizing prostaglandin as an electron donor and NAD+ as an electron acceptor/cofactor. An increase in the fluorescence intensity due to conversion of NAD+ to NADH was used to measure the enzyme activity. This assay is a confirmation screen of primary qHTS protocol (See AID 894). References 1. Myung SJ, Rerko RM, Yan M, Platzer P, Guda K, Dotson A, Lawrence E, Dannenberg AJ, Lovgren AK, Luo G, Pretlow TP, Newman RA, Willis J, Dawson D, Markowitz SD. 15-Hydroxyprostaglandin dehydrogenase is an in vivo suppressor of colon tumorigenesis. Proc Natl Acad Sci U S A. 2006 Aug 8;103(32):12098-102. 2. […]
# Buffer: 50 mM Tris-HCl, 0.01% Tween 20, pH 8. […] The plates were immediately transferred to and read 5 times every 30 seconds on ViewLux High-throughput CCD imager (Perkin-Elmer) using 360 nm excitation and 450 nm emission fluorescence protocol. The fluorescence intensity difference between the last and the first time points was used to compute reaction progress.
# 15-hydroxyprostaglandin dehydrogenase [NAD(+)] (Homo sapiens), sequence (P15428 whole entry, looked up): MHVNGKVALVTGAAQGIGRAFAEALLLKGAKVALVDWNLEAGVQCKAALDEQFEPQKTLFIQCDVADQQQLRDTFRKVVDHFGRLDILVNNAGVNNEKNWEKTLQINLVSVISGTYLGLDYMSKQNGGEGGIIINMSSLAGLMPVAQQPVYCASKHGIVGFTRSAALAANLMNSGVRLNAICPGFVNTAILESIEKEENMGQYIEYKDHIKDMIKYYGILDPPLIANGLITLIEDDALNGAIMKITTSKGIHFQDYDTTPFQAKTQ
structure (smiles),measurement,value
CCN(CC)C(=O)c1ccc(NC(=O)c2cc(-n3cnnc3)ccc2Cl)cc1,Potency,7.08 µM (active)
